# Results taken from PubChem BioAssay (NCI).
# The panel holds about 83,000 compounds, 20% with a hit somewhere; the sample as a whole holds those more often.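 Step 1: grow cells in 96-well plates. Step 2: add test compound at a single concentration. Step 3: incubate 48 h. Step 4: record percent growth.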 Unmarked numbers belong to inactive results. Activity calls are given as the source filed them.
# Tested on: OVCAR-4 ovarian
# Assay: NCI-60 one-dose screen, 48 h (100 = growth as untreated, 0 = no growth, -100 = all killed)
# Conditions: 10 µM unless noted
# Procedure: Growth inhibition of the OVCAR-4 human tumor cell line is measured as a screen for anti-cancer activity. Cells are grown in 96 well plates and exposed to the test compound for 48 hours. Compounds are tested at a single concentration, which is 10^-5 M for most compounds. The reported endpoint is percent growth (GI% or GIPRCNT), where numbers from 0 - 100% represent growth inhibition, and numbers from -100% - 0 represent cell death. For example, a value of 40 represents 60% growth inhibition. A value of 0 means no net growth occurred over the course of the experiment. A value of -40 indicates 40% of cells at the beginning of the experiment died by the end of the experiment. A value of -100 means all cells are dead at the end of the experiment.
# NCI-60 Human Tumor Cell Lines Screen was performed using the standard one-dose NCI protocol, which is described in more detail at https://dtp.cancer.gov/discovery_development/nci-60/default.htm.
# Compounds with GIPRCNT values below 10 were considered active. Activity score was based on GIPRCNT using the following formula: […]
# Score is 0 for GIPRCNT values of 100 or above, 50 for GIPRCNT values of 0, and 100 for GIPRCNT values of -100.
row,SMILES,growth
1,O=S(=O)(NCCNc1cc(-c2c(-c3cccc(O)c3)nc3sccn23)ccn1)c1ccc(C(F)(F)F)cc1,22.1%
2,COc1ccc2cc(C(=O)c3coc4ccc(O)cc34)ccc2c1,97.6%
3,Clc1ccc2c(c1)N(c1ncnc3ccc(-c4cnc5[nH]ncc5c4)cc13)CC2,26.9%
4,COCCn1cc(-c2nc(-c3cc4cccnc4n3CCOC)cs2)c2cc(OC)ccc21,20%
5,Cc1ccccc1/C=C1\CN(C(=O)OC(C)(C)C)C/C(=C\c2ccccc2C)C1=O,-2.97% (active)
6,Cc1nc2ncnc(Cl)c2[nH]1,106%
7,CCOC(=O)C1=C(NC)OCC1=O,112%
8,O=C(Nc1cccc([N+](=O)[O-])c1)c1cc2ccccc2cc1O,15.6%
9,O=C(CN1C(=O)CCC1=O)Nc1ncc(Cc2ccc(F)cc2)s1,101%
10,COCCNC(=O)c1ccc(-c2nc3ccc4[nH]ncc4c3c3c2CCCC3)cc1,61.9%
11,O=C(CSc1nc2sc3c(c2c(=O)n1-c1ccccc1)CCCCC3)N/N=C/c1ccc(F)cc1,-47.4% (active)
12,O=C(NCCCCNC(=O)OCc1ccc2c(Cl)cc(Cl)c(O)c2n1)OCc1ccc2c(Cl)cc(Cl)c(O)c2n1,38.9%
13,Cc1cccc(N2CCN(CC(O)COc3ccc(Cl)cc3)CC2)c1 (stereo not given),115%
14,N=C(N)c1ccc(-c2ccc(-c3ccc(F)cc3)o2)o1,62%
15,O=C(CSc1nc2ccc([N+](=O)[O-])cc2[nH]1)Nc1ccc(F)cc1,34.6%
16,CCN1C(=O)N(CC)C2C1NN=c1s/c(=C\c3cccc([N+](=O)[O-])c3)c(=O)n12 (stereo not given),51.1%
17,CC(=O)Nc1nc2ccc(NS(=O)(=O)c3cccc4c(N(C)C)cccc34)cc2[nH]1,76.9%
18,COC(=O)/C(CCC=C(C)C)=C1\[C@@H](OC(C)=O)C[C@@]2(C)[C@H]1C[C@@H](O)[C@H]1[C@@]3(C)CC[C@H](NCCN)[C@@H](C)[C@@H]3CC[C@@]12C,90.2%
19,Cc1nc2c(=O)[nH]c(SCC(=O)Nc3cccc(F)c3)nc2[nH]c1=O,101%
20,CCOC(=O)c1c(C)nc2c(c1N)CC(=O)N2Cc1cc(F)cc(Cl)c1,67.5%

row,SMILES,growth
1,COc1cc(C(=O)n2nc(N3CCN(C)CC3)c3cc(N)ccc32)cc(OC)c1OC,49.7%
2,CCn1cc(C(=O)N/N=C/c2cccs2)c(=O)c2cc(F)c(N3CCNC(C)C3)c(F)c21 (stereo not given),76.2%
3,O=C(Nc1cc(Cl)ccc1O)c1ccc(Nc2ccnc(C(F)(F)F)c2)cc1,43.3%
4,COC(C(=O)[C@@H](O)[C@@H](C)O)[C@@H]1Cc2cc3cc(O[C@H]4C[C@@H](O[C@H]5C[C@@H](O)[C@H](O)C(C)O5)[C@H](O)C(C)O4)cc(O)c3c(O)c2C(=O)[C@H]1O[C@H]1C[C@@H](O[C@H]2C[C@@H](O[C@H]3C[C@@H](OC)[C@H](O)C(C)O3)[C@@H](O)C(C)O2)[C@H](O)C(C)O1 (stereo not given in full),64.5%
5,CO/N=C(/C)c1ccc(NC(=O)CSc2nnc(-c3ccncc3)n2-c2ccccc2)cc1,-30.7% (active)
6,Cc1ccc(-c2nc(/C=C3/C(=O)Nc4ccccc43)c3ccccn23)cc1,115%
7,COc1cc(CNS(=O)(=O)c2ccc(C)cc2)ccc1OCc1cn(-c2ccc(Br)cc2)nn1,97.3%
8,Cn1cc(-c2csc(-c3ccc(Cl)cc3)n2)c2cccnc21,-28.1% [100 µM] (active)
9,CC(C)(C)[Si](C)(C)O[C@H]1C(=O)C=CN2CC=C[C@@H]12,110% [100 µM]
10,CC1(C)c2[nH]c3ccccc3c2C[C@]2(C)[C@H]3CC=C4[C@@H]5C[C@@](C)(C(N)=O)CC[C@]5(C)CC[C@@]4(C)[C@]3(C)CC[C@@H]12,32.4%
11,C#CCn1cnc2c(Nc3cccc(NC(=O)C=C)c3)ncnc21,86.6%
12,O=C(Cn1c(-c2ccc([N+](=O)[O-])cc2)nc2ccccc21)NNC(=O)c1cccnc1,96.5%
13,CC1(C)CC[C@]2(c3nnc(-c4ccncc4)o3)CC[C@H]3C(=CC[C@H]4[C@@]3(C)CC[C@H]3C(C)(C)C(=O)CC[C@]43C)[C@@H]2C1,70.1%
14,COc1ccc(C2c3sc4c(F)cccc4c3Oc3nc[nH]c(=O)c32)cc1 (stereo not given),85.4%
15,Cc1cc(Cl)ccc1Nc1nc(C(F)(F)F)ccc1C(=O)N/N=C/c1ccc([N+](=O)[O-])cc1,-11.6% (active)
16,Cc1ccc(-c2nn(-c3ccccc3)cc2C=C2C(=O)ON=C2C(C)C)cc1,85.4%
17,COc1ccc(-c2cc(-c3ccc(Cl)cc3)c(C#N)c(=O)n2CCCCC(=O)Nc2ccccc2N)cc1,66.5%
18,C=C(C)[C@@H]1CC[C@]2(C(=O)O)CC[C@]3(C)[C@H](CC[C@@H]4[C@@]5(C)C[C@@H](Cc6cn(CCO[C@@H]7O[C@H](COC(C)=O)[C@H](OC(C)=O)[C@H](OC(C)=O)[C@H]7OC(C)=O)nn6)[C@H](O)C(C)(C)[C@@H]5CC[C@]43C)[C@@H]12,72.8%
19,C=C1C(=O)O[C@H]2[C@H]1CC/C(COC(=O)NCc1cc[nH]c1)=C\CC[C@@]1(C)O[C@@H]21,57.1%
20,COC(C(=O)[C@@H](O)[C@@H](C)O)[C@@H]1Cc2cc3cc(O[C@H]4C[C@@H](O[C@H]5C[C@@H](O)[C@H](O)C(C)O5)[C@H](O)C(C)O4)c(C)c(O)c3c(O)c2C(=O)[C@H]1O[C@H]1C[C@@H](O[C@H]2C[C@@H](O[C@H]3C[C@@H](O)[C@H](OC)C(C)O3)[C@@H](O)C(C)O2)[C@H](O)C(C)O1 (stereo not given in full),11.8%
